The values below come from PubChem BioAssay (Tox21).

Assay [1] is described as follows: qHTS assay to identify small molecule agonists of the estrogen receptor alpha (ER-alpha) signaling pathway in the presence of an antagonist - cell viability counter screen (AID 1259386). Further: series mostly up to about 92 µM; nearly all actives have a fitted effect of over 30% in size. In a few lines: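 Read-out: CellTiter-Fluor fluorescence after 1hr reagent incubation, measured in the same wells as the luciferase readout. VM7Luc4E2 cells were exposed to 15 compound concentrations with 10.0nM ICI-182,780 for 22hr at 37C.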
(In general: Quantitative high-throughput screening tests each substance at several concentrations.)

For assay [2], the target named is Progesterone receptor (Homo sapiens) (UniProt P06401). Nature of the assay: qHTS assay to identify small molecule agonists of the progesterone receptor (PR) signaling pathway (AID 1346784; calls by dose curve; further: nearly all actives have a fitted effect of over 30% in size). In a few lines: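 Reporter assay, GripTite PR-UAS-bla HEK 293T cells: 16 hr exposure to DMSO-dissolved compounds at 37C, 5% CO2, in steroid-depleted (2% charcoal-stripped FBS) medium; beta-lactamase measured by FRET fluorescence.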
Chain of Progesterone receptor (Homo sapiens) (P06401 whole entry, looked up): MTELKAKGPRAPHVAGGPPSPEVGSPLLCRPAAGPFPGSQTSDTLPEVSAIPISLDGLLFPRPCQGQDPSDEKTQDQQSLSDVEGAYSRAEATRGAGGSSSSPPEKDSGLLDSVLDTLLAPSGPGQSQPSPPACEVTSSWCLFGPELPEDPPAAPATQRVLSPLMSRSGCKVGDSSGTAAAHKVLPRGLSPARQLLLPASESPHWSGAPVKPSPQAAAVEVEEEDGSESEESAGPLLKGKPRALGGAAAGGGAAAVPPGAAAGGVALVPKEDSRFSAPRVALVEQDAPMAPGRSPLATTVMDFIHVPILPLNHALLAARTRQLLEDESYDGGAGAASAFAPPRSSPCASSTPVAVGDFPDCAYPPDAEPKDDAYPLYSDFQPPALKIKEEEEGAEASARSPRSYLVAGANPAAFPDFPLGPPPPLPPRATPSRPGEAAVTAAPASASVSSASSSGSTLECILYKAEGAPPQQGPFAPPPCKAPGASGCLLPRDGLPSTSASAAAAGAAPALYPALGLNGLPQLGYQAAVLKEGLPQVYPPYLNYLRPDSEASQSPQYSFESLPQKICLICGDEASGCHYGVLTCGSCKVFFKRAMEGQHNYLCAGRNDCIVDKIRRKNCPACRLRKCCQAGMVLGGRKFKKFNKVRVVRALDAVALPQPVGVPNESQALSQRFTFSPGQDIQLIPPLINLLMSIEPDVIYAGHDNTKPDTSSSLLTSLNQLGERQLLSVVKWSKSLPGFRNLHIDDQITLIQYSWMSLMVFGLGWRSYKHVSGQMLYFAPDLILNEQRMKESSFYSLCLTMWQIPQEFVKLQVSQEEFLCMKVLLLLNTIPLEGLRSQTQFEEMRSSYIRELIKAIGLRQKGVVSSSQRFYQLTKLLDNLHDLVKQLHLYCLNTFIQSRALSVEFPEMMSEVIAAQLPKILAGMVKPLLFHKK

Assay [3] has the same target. Nature of the assay: qHTS assay to identify small molecule antagonists of the progesterone receptor (PR) signaling pathway (AID 1346795; active means well fitted inhibition curve with a large enough effect in the signal ratio in the repeat runs, not every such curve was filed as active; the % refers to the signal ratio). The gist of the method:
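Stimulus R5020 at 1 nM final; cells HEK293T PR-UAS-bla; medium with 2% charcoal-stripped FBS; compound exposure 16 hr at 37C, 5% CO2; detection by FRET beta-lactamase substrate, 2 hr, room temperature.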

Assay [4] in a line: qHTS assay to identify small molecule antagonists of the progesterone receptor (PR) signaling pathway - cell viability counter screen (AID 1346798). Further: series mostly up to about 92 µM; nearly all actives have a fitted effect of over 50% in size. In a few lines: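 In the same plates used for the beta-lactamase readout, cell viability of compound- and R5020-treated PR-UAS-bla HEK293T cells (16 hr, 37C) was assessed by CellTiter-Glo luminescence.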
A short description of assay [5]: qHTS assay to identify small molecule agonists of the progesterone receptor (PR) signaling pathway - cell viability counter screen (AID 1346799; calls by dose curve; further: nearly all actives have a fitted effect of over 45% in size). The gist of the method:
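Multiplexed viability read: CellTiter-Glo luminescence, 30 min RT, following LiveBLAzer FRET measurement on PR-UAS-bla HEK293T cells exposed to compounds 16 hr.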

Assay [6] can be described thus: qHTS assay to identify small molecule antagonists of the TGF-beta/Smad signaling pathway - cell viability counter screen (AID 1346824). Further: nearly all actives have a fitted effect of over 50% in size. In a few lines: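 Cytotoxicity counter-screen run in the same wells as the beta-lactamase Smad reporter read: CellTiter-Glo luminescence after 30 min at room temperature. HEK 293T SBE-bla cells had 5 hr compound exposure at 37 C with TGF-beta1 (0.25 ng/mL stock).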

Assay [7] can be described thus: qHTS assay to identify small molecule agonists of the TGF-beta/Smad signaling pathway - cell viability counter screen (AID 1346829). Further: top concentration of the series differs between compounds; nearly all actives have a fitted effect of over 45% in size. In a few lines: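 CellTiter-Glo luminescence readout; SBE-bla HEK 293T cells, overnight plating, compound 5 hr at 37 C/5% CO2, then bla substrate 2 hr RT, then CellTiter-Glo 30 min RT.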
A short description of assay [8]: qHTS assay to identify small molecule agonists of the TGF-beta/Smad signaling pathway (AID 1346859; active means well fitted activation curve with a large enough effect in the signal ratio in the repeat runs, not every such curve was filed as active; the % refers to the signal ratio; further: series mostly up to about 77 µM). In a few lines:
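Screening used HEK 293T SBE-bla cells at 4,000/well. Test agents: 5 hr, 37 C. Detection: FRET substrate, 2 hr RT, then excitation 405 nm with emissions at 460 and 530 nm.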

Assay [9] has as its target Thyrotropin-releasing hormone receptor (Homo sapiens) (UniProt P34981). Put plainly: qHTS assay to identify small molecule antagonists of the thyrotropin-releasing hormone receptor (TRHR) signaling pathway (AID 1346877; active means well fitted inhibition curve with a large enough effect in the repeat runs, not every such curve was filed as active; further: series mostly up to about 51 µM). The gist of the method:
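HEK293/TRHR cells, 18 h, 37 °C; Ca2+ dye 2 h; cpd 5 min RT; TRH 1 nM final; fluorescence read 3 min, 1 s intervals; 15 concs, triplicate.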

For assay [10] the target is unchanged. Nature of the assay: qHTS assay to identify small molecule agonists of the thyrotropin-releasing hormone receptor (TRHR) signaling pathway (AID 1346891; calls by dose curve; further: series mostly up to about 58 µM). The gist of the method:
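Readout was intracellular calcium fluorescence in TRHR-Hek293 cells. Cells were incubated 18 h, dye-loaded 2 h at 37 °C, and treated with compound in agonist mode.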

A short description of assay [11]: Human pregnane X receptor (PXR) small molecule agonists, qHTS cell viability counter screen (AID 1346977). Further: nearly all actives have a fitted effect of over 50% in size. The gist of the method:
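In each well, the PXR reporter HepG2 line was checked for viability: CellTiter-Fluor reagent added 23hr post-dosing, fluorescence read after 1hr incubation at 37C.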

Assay [12] in a line: Caspase-3/7 induction in HepG2 cells by small molecules, qHTS assay (AID 1346978). Further: nearly all actives have a fitted effect of over 15% in size. The gist of the method: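 Caspase-3/7 induction was measured by Caspase-Glo 3/7 luminescence (30 min, room temperature) after a 17 hr compound exposure of wild-type HepG2 cells seeded at 2,000 per well and pre-incubated 5 hr.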
A short description of assay [13]: Caspase-3/7 induction in CHO-K1 cells by small molecules, qHTS cell viability counter screen (AID 1346979). Further: nearly all actives have a fitted effect of over 35% in size. The gist of the method: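 Following a 5hr settling period, CHO-K1 cells at 1,500 per well received DMSO-dissolved compounds. Cell viability was quantified 16hr later by CellTiter-Fluor fluorescence, measured after 1hr with reagent at 37C.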
The nature of assay [14]: Caspase-3/7 induction in CHO-K1 cells by small molecules, qHTS assay (AID 1346980). Further: nearly all actives have a fitted effect of over 15% in size. The gist of the method: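 Luminescent Caspase-Glo 3/7 read (30min, room temperature) quantified apoptosis induction. Cells were wild-type CHO-K1, treated with compound for 17hr at 37 C and 5% CO2.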
Assay [15] is described as follows: Caspase-3/7 induction in HepG2 cells by small molecules, qHTS cell viability counter screen (AID 1346981). Further: series mostly up to about 92 µM; nearly all actives have a fitted effect of over 30% in size. The gist of the method:
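Fluorescence read-out of live-cell protease activity (CellTiter-Fluor) after 1 hr with reagent. This was measured in the same wells as the caspase-3/7 luminescence, on HepG2 cells exposed to DMSO-dissolved compounds for 16 hr at 37 C.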

The target in assay [16] is Nuclear receptor subfamily 1 group I member 2 (Homo sapiens) (UniProt O75469). Nature of the assay: Human pregnane X receptor (PXR) small molecule agonists, qHTS assay (AID 1346982). Further: nearly all actives have a fitted effect of over 35% in size. Further: potency means the concentration at half of the fitted maximal effect. The gist of the method:
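HepG2 PXR-Luc reporter line, 5% charcoal-stripped FBS; 5 hr pre-incubation, compound (DMSO) 24 hr at 37 C/5% CO2; ONE-Glo 30 min RT; luminescence read-out.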

The target is the same in assay [17]. Put plainly: CYP3A4 induction through human pregnane X receptor (PXR) by small molecules, qHTS assay (AID 1346984). Further: nearly all actives have a fitted effect of over 40% in size. In a few lines: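 HepG2-derived DPX-2 line carrying PXR plus a CYP3A4-promoter luciferase reporter; cells plated 5 hr, compound-exposed 24 hr at 37C. CYP3A4 activity probed with 3uM (final) Luciferin-IPA for 3hr, then luciferase read after One-Glo.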

For assay [18] the target is unchanged. Nature of the assay: Human pregnane X receptor (PXR) activation by small molecules, qHTS assay (AID 1346985). Further: nearly all actives have a fitted effect of over 40% in size. In a few lines: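 DPX-2 cells (HepG2 co-transfected with a PXR response element and a CYP3A4-promoter luciferase construct) were seeded at 2,000 per well, rested 5 hr at 37C, then exposed to DMSO-dissolved compounds for 24 hr. Activation was read as luciferase luminescence.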

Assay [19] deals with Acetylcholinesterase (Homo sapiens) (UniProt P22303). Put plainly: Acetylcholinesterase (AChE) small molecule antagonists: colormetric cell-based qHTS assay (AID 1347395; calls by dose curve; further: nearly all actives have a fitted effect of over 30% in size). In a few lines: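 After overnight attachment at 37 C, SH-SY5Y cells get 30 min compound exposure; detection cocktail (acetylthiocholine, DTNB) then incubates 90 min at 37 C, and absorbance reflects AChE-generated thiocholine.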
Chain of Acetylcholinesterase (Homo sapiens) (P22303 whole entry, looked up): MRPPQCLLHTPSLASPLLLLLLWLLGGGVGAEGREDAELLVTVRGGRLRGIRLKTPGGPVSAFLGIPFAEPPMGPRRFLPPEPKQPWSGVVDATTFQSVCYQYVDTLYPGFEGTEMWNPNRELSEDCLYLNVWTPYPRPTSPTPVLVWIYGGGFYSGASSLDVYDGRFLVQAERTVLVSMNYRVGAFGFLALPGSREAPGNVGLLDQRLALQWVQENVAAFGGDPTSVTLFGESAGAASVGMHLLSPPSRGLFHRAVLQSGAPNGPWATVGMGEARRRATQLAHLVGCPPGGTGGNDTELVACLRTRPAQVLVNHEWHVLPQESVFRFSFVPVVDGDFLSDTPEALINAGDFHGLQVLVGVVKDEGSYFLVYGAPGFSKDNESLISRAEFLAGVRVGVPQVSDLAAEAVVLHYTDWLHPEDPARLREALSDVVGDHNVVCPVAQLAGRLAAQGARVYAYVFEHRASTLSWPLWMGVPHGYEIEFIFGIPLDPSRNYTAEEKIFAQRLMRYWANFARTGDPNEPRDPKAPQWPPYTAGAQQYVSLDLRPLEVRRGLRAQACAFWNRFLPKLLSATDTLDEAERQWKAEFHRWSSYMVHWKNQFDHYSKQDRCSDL

The target of assay [20] is Nuclear receptor subfamily 1 group I member 2 (Rattus norvegicus) (UniProt Q9R1A7). Put plainly: Rat pregnane X receptor (rPXR) activation by small molecules, qHTS assay (AID 1346983). Further: nearly all actives have a fitted effect of over 20% in size. The following applies: rPXR luciferase reporter cells, One-Glo luminescence, 24 h; active compounds read high. The gist of the method: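 Luminescent readout (One-Glo luciferase, 30 min room temperature) followed 24 hr compound treatment at 37 C of rPXR cells plated 2,000 per well and preincubated 5hr; qHTS format with compounds delivered in DMSO.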
Chain of Nuclear receptor subfamily 1 group I member 2 (Rattus norvegicus) (Q9R1A7 whole entry, looked up): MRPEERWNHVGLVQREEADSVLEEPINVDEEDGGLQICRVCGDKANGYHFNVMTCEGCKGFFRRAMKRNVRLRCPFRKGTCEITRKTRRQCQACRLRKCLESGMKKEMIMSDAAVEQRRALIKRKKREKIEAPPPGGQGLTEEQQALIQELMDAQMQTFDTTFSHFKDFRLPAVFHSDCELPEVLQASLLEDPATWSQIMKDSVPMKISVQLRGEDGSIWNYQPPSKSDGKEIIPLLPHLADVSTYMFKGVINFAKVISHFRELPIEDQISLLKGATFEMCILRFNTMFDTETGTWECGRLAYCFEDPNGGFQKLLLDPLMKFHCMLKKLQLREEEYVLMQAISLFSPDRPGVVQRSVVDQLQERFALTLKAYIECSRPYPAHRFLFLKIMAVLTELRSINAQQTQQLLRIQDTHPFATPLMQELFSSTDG

SMILES strings stand for the structures. Values without a mark were called inactive. Records with an inconclusive call do not appear. Active and inactive are the calls of the source. Unless noted, the call rests on the fitted dose curve; in most records, active means well fitted curve in the direction sought with a large enough effect in the repeat runs; inconclusive means weak or mixed curves; inactive means no such curve, though single readings can be large; an effect the other way counts as inactive or inconclusive.
On the % scale 0 is the no-effect control and ±100 the full control effect.

Chain of Nuclear receptor subfamily 1 group I member 2 (Homo sapiens) (O75469 whole entry, looked up): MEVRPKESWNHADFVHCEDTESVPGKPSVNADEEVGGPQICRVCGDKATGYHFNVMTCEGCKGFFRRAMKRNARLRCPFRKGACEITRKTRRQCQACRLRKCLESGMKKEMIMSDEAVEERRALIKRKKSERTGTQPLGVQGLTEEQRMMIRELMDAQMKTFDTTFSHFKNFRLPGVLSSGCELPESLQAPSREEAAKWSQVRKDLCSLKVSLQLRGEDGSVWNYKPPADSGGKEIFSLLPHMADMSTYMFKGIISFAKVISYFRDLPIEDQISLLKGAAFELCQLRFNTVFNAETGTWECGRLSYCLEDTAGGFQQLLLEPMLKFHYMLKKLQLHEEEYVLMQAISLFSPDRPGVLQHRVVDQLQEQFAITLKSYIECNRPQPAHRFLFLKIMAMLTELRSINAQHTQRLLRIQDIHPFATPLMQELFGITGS
Chain of Thyrotropin-releasing hormone receptor (Homo sapiens) (P34981 whole entry, looked up): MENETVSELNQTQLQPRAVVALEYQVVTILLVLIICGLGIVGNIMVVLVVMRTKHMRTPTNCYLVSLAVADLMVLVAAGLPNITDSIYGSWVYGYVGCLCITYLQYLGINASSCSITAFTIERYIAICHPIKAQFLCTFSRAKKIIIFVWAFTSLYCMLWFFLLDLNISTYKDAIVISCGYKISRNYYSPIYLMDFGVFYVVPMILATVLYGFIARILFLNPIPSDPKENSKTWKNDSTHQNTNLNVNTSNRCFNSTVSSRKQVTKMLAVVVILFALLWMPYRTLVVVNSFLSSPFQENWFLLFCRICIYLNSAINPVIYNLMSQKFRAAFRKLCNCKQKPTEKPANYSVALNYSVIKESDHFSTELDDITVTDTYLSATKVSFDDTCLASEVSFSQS

For `Cc1ccccc1`, the Potency entry in assay [1], in [2], in assay [3], in [4], in [5] and in assay [6] was “inactive” throughout. The Potency entry in [7], in assay [9], in [11], in [12], in assay [13] and in [14] was “inactive” each time. Further, the Potency entry in assay [15], in [16], in [18] and in assay [19] was “inactive” in each case. Also, the outcome in [8], in [10] and in [17] was inactive.

With `Cc1ccc(N)c(C)c1`, the Potency entry in [1], in assay [2], in [3], in assay [4], in assay [5] and in assay [6] was “inactive” each time. For the same molecule, the Potency result in assay [7], in assay [9], in assay [11], in assay [12], in assay [13] and in assay [14] was “inactive” each time. The Potency entry in [15] and in assay [16] was “inactive” in each case. The molecule was classed as inactive in assay [8] and in [10].

Take `C=CC(=O)NC(C)(C)CC(C)=O`: the Potency result in assay [1], in assay [2], in assay [3], in assay [4], in assay [5] and in [6] was “inactive” throughout. Also, the Potency entry in assay [7], in [9], in [11], in assay [12], in assay [13] and in assay [14] was “inactive” in each case. The Potency result in assay [15], in assay [16] and in [19] was “inactive” each time. Also, the molecule was classed as inactive in [8] and in [10].

In the case of `C=CCc1ccccc1O`, the Potency entry in assay [1], in [2], in assay [3], in assay [4], in assay [5] and in [6] was “inactive” throughout. Besides, the Potency entry in [7], in assay [9], in assay [11], in assay [12], in [13] and in assay [14] was “inactive” throughout. Also, the Potency result in assay [15], in assay [16] and in [19] was “inactive” throughout. The outcome in [8] and in [10] was inactive.

For `CN[C@@H](C)[C@H](O)c1ccccc1`, the Potency result in assay [1], in assay [2], in assay [3], in assay [4], in assay [5] and in [6] was “inactive” in each case. Moreover, the Potency result in assay [7], in assay [9], in assay [11], in assay [12], in assay [13] and in [14] was “inactive” throughout. The Potency result in [15], in [16], in assay [18] and in assay [19] was “inactive” throughout. Further, the result in assay [8], in assay [10] and in assay [17] was inactive. In addition, the max activation in [20] is -0.788%.

In the case of `CCOP(=S)(OCC)Oc1ccc(S(C)=O)cc1` (centres undefined), the Potency result in assay [1], in assay [2], in assay [3], in assay [4], in assay [5] and in assay [6] was “inactive” in each case. For the same molecule, the Potency entry in [7], in assay [9], in [11], in assay [12], in [13] and in [14] was “inactive” throughout. For the same molecule, the Potency entry in assay [15] is “inactive”. For the same molecule, the result in assay [8] and in [10] was inactive. Moreover, the Potency in [16] is 38.6 µM (active).

Regarding `CCCCCBr`, the Potency result in [1], in [2], in assay [3], in assay [4], in assay [5] and in assay [6] was “inactive” in each case. In addition, the Potency entry in [7], in assay [9], in assay [11], in assay [12], in assay [13] and in assay [14] was “inactive” each time. The Potency result in assay [15], in assay [16] and in [19] was “inactive” each time. Further, the molecule was called inactive in assay [8] and in [10].

In the case of `CCC1(C2=NCCN2)Cc2ccccc2O1` (centres undefined), the Potency result in assay [1], in assay [2], in assay [3], in assay [4], in assay [5] and in assay [6] was “inactive” throughout. The Potency result in [7], in assay [9], in [11], in [12], in assay [13] and in assay [14] was “inactive” each time. Moreover, the Potency result in [15], in assay [16] and in assay [19] was “inactive” each time. Also, the molecule was classed as inactive in assay [8] and in [10].
